Data from PubChem BioAssay AID1159580 (chemical genetic matrix, 2015).
“And” between values parts separate entries of the source, which are not always exact repeats. Equal values may be shown once. Among all 5,500 compounds or so, about 2,000 (36%) were called active. Inconclusive results (about 18%) are left out. No stated cut-off is given here; in the data, active means normalized growth mostly below about 0.91 (no sharp cut-off); inconclusive means no clear call, values can overlap the other calls; inactive means mostly above about 0.92. This is one part of the list.

Test: chemical genetic growth profiling, strain panel (AID 1159580);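 further: tested at 20 µM; growth read once vehicle control cultures reached saturation at 30 °C; 1 = growth at the plate median or of vehicle wells; lower values mean less growth of the strain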
Conditions: S. cerevisiae deletion strains, growth OD

Measured: normalized growth

COc1cc(O)ccc1C(C)=O
inactive: locus YAL013W, strain DEP1, hits give low values 0.99 | locus YAL021C, strain ccr4, hits give low values 1.02 | locus YAL026C, strain drs2, hits give low values 1.02 | locus YAL030W, strain snc1, hits give low values 1.01 | locus YBL061C, strain skt5, hits give low values 1.02 | locus YBR009C, strain hhf1, hits give low values 1.02 | locus YBR021W, strain FUR4, hits give low values 1.05 | locus YBR023C, strain chs3, hits give low values 1.04 | locus YBR171W, strain sec66, hits give low values 1.01 | locus YBR229C, strain ROT2, hits give low values 0.958 | locus YBR231C, strain swc5, hits give low values 1 | locus YBR279W, strain paf1, hits give low values 1 | locus YCL011C, strain gbp2, hits give low values 1.03 | locus YCL016C, strain dcc1, hits give low values 1.03 | locus YCL029C, strain bik1, hits give low values 0.973 | locus YCL061C, strain MRC1, hits give low values 1.02 | locus YCL069W, strain vba3, hits give low values 1.01 | locus YCR088W, strain abp1, hits give low values 1.02 | locus YDL005C, strain med2, hits give low values 1.01 | locus YDL035C, strain GPR1, hits give low values 0.979 | locus YDL040C, strain nat1, hits give low values 1.01 | locus YDL074C, strain BRE1, hits give low values 1.03 | locus YDL101C, strain DUN1, hits give low values 0.974 | locus YDL134C, strain PPH21, hits give low values 0.977 | locus YDL185W, strain tfp1, hits give low values 0.97 | locus YDL192W, strain arf1, hits give low values 0.992 | locus YDR001C, strain nth1, hits give low values 1.02 | locus YDR069C, strain doa4, hits give low values 1.02 | locus YDR101C, strain arx1, hits give low values 1.03 | locus YDR137W, strain rgp1, hits give low values 1.05 | locus YDR150W, strain NUM1, hits give low values 0.981 | locus YDR159W, strain sac3, hits give low values 1.03 | locus YDR162C, strain NBP2, hits give low values 0.939 | locus YDR195W, strain ref2 1 | locus YDR297W, strain sur2, hits give low values 1.02 | locus YDR318W, strain mcm21, hits give low values 0.965 | locus YDR334W, strain swr1, hits give low values 1.02 | locus YDR335W, strain msn5, hits give low values 1.01 | locus YDR388W, hits give low values 0.949 | locus YDR392W, strain spt3, hits give low values 0.95 | locus YDR502C, strain sam2, hits give low values 1.02 | locus YEL003W, strain gim4, hits give low values 1.01 | locus YEL037C, strain rad23, hits give low values 1.02 | locus YEL061C, strain CIN8 (second series), hits give low values 1.02 | locus YEL061C, strain CIN8, hits give low values 0.982 | locus YER015W, strain faa2, hits give low values 1.03 | locus YER016W, strain bim1, hits give low values 1.02 | locus YER110C, hits give low values 0.979 | locus YER111C, strain swi4, hits give low values 1.02 | locus YER155C, strain BEM2 (second series), hits give low values 1.02 | locus YER155C, strain BEM2, hits give low values 0.989 | locus YER167W, strain BCK2, hits give low values 0.979 | locus YFR010W, strain ubp6, hits give low values 1.02 | locus YGL078C, strain dbp3, hits give low values 0.989 | locus YGL086W, strain mad1, hits give low values 1.02 | locus YGL167C, strain pmr1, hits give low values 1.02 | locus YGL173C, strain kem1, hits give low values 1.03 | locus YGL227W, strain vid30, hits give low values 1.02 | locus YGL240W, strain doc1, hits give low values 1.01 | locus YGL248W, strain PDE1, hits give low values 0.952 | locus YGL253W, strain hxk2, hits give low values 1.02 | locus YGR078C, strain PAC10, hits give low values 0.952 | locus YGR135W, strain pre9, hits give low values 0.962 | locus YGR229C, strain SMI1, hits give low values 1 | locus YGR252W, strain gcn5, hits give low values 0.961 | locus YHR013C, strain ard1, hits give low values 1.03 | locus YHR027C, strain rpn1, hits give low values 1.02 | locus YHR030C, strain SLT2, hits give low values 0.998 and 1.02 | locus YHR079C, strain IRE1 (second series), hits give low values 0.99 | locus YHR079C, strain IRE1, hits give low values 1.01 | locus YHR094C, strain hxt1, hits give low values 0.973 | locus YHR129C, strain ARP1, hits give low values 0.987 | locus YHR142W, strain chs7, hits give low values 1.04 | locus YHR200W, strain rpn10, hits give low values 0.982 | locus YIL066C, strain RNR3, hits give low values 0.985 | locus YIL073C, strain SPO22, hits give low values 0.955 | locus YIL125W, strain kgd1, hits give low values 0.981 | locus YIR030C, strain dcg1, hits give low values 0.987 | locus YJL092W, strain hpr5, hits give low values 1.02 | locus YJL095W, strain BCK1 (second series), hits give low values 1.02 | locus YJL095W, strain BCK1, hits give low values 0.942 and 1.02 | locus YJL115W, strain asf1, hits give low values 1.02 | locus YJL129C, strain trk1, hits give low values 1.04 | locus YJL134W, strain LCB3, hits give low values 0.989 | locus YJL154C, strain vps35, hits give low values 1.02 | locus YJL164C, strain tpk1, hits give low values 1.03 | locus YJL166W, strain qcr8, hits give low values 1.01 | locus YJL168C, strain set2, hits give low values 1.01 | locus YJL187C, strain SWE1 (second series), hits give low values 0.974 | locus YJL187C, strain SWE1, hits give low values 1.01
